We go through 15 compounds from PubChem BioAssay AID743463 (Broad Institute, 2014).

The list shows a part of the results. Results filed as inconclusive are left out. The source made the active and inactive calls.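 How the source made its calls: active means dose curves showing G6PC suppression whose half-maximal dose is at most twice the top valid dose; inconclusive means flat curves with moderate negative activity, or unreliable fits; inactive means the rest.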

The experiment can be described thus: suppressors of forskolin-stimulated G6PC mRNA, dose response, PGC-1a acetylation activator project, cell-based, hepatocytes, RT-qPCR, cherry-picked samples (AID 743463).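 Further: G6PC expression relative to GAPDH housekeeping gene as delta delta Ct.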 Conditions: primary mouse hepatocytes; series mostly up to 26 µM. (In qPCR the cycle at which signal appears reflects the starting amount.)
On to `O=S(=O)(NCc1ccccc1Br)c1ccccc1Br`, for which the compound was called inactive. On to `CCC(C)(C)n1nnnc1C(c1ccccc1OC)N1CCSCC1` (stereo not given), for which the compound was called inactive. Next, `Cc1ccc(S(=O)(=O)Nc2ccc3c(c2)C(=O)N([C@@H](C)CO)C[C@@H](C)[C@H](CN(C)C(=O)Nc2cccc4ccccc24)OCCCC[C@H](C)O3)cc1`: “inactive”; `COc1ccc(Nc2nnc(C)c3ccccc23)cc1`: “inactive”; `Cc1cc(C(=O)NNS(=O)(=O)c2ccccc2C(F)(F)F)nn1C(C)(C)C`: “inactive”. Turning to `CCOc1ccccc1CN1CCN(C2CCC2)CC1CCO` (stereo not given), the call was inactive. For `CCOC(=O)c1c(NC(=O)CSc2cn(CC)c3ccccc23)sc2c1CCC2` the value was “inactive”; for `O=C(NCCC1CCCCN1S(=O)(=O)c1cccs1)C(=O)Nc1ccc(F)cc1F` (stereo not given), “inactive”. Next, `COc1ccc(-n2nnnc2CNC(=O)c2ccc3ccccc3c2)cc1`: “inactive”. With `CC(C)CCNc1nc(N2CCCC2)c2c(c1C#N)CCN(C)C2`, the compound was called inactive. Next, `CCOC(=O)c1c(-c2ccc(C)cc2C)csc1NC(=O)CSc1nnnn1C`: “inactive”. Consider `CCCCC(=O)Nc1ccc(C(=O)NCCCn2ccnc2)cc1`, for which the call was inactive. For `Cc1ccc(OCC(=O)NCCCNC(=O)c2cccnc2)cc1C` the value was “inactive”; for `O=C(NCc1ccccc1)C(c1ccccc1)N(C(=O)c1csnn1)c1ccc(F)cc1` (stereo not given), “inactive”.

Take `Cc1cc(C)c2c(-n3cccc3)c(C(=O)NNS(=O)(=O)c3ccc(F)cc3)sc2n1`: the result was inactive.
